# HCV inh = HCV inhibition; Huh7.5.1 HCVcc-Cre infection, luciferase reporter, 44 h; Potency, µM (titrated, usually from 41.8 µM), for the others: at the top dose activity change, negative = inhibition, actives largely listed as inhibitors; hit rate 3.4% among 340,000; also: potency is read from the fitted curve at half-maximal effect
#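 HCVcc-Cre virus at an moi near 0.5 was added right after compound to cells cultured 4 h from seeding (1,000 cells/well). Luciferase activity was determined 44 h later, 15 min after substrate addition at RT.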
# Pf growth 96h = P. falciparum growth inhibition at 96 hour, primary screen for plastid delayed-death inhibitors. P. falciparum luciferase reporter growth, 96 h. Potency, µM (series often up to 28.7 µM), for inactives: top-dose activity change, negative = inhibition, usual class: inhibitors. hit rate 6.9% among 320,000. AID 504834; also: potency is read from the fitted curve at half-maximal effect
#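 96 h incubation, 37 C, 5% CO2, of luciferase-reporter P. falciparum-infected RBCs (2% hematocrit, 0.05% parasitemia final) with test compounds; endpoint luminescence.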
# Pf growth 48h = P. falciparum growth inhibition at 48 hours (one generation); P. falciparum luciferase growth in erythrocytes, 48 h; Potency, µM (highest dose often 28.7 µM), without a hit: at the highest dose activity change, negative = inhibition, most hits filed as inhibitors; hit rate 5.9% among 310,000; AID 504832; also: potency is read from the fitted curve at half-maximal effect
#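 Luciferase-expressing P. falciparum in infected erythrocytes (2% hematocrit, 0.1% parasitemia final) in RPMI 1640/0.5% Albumax were exposed to compound for 48 hours at 37 C, 5% CO2; growth read as luminescence.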
# HCMV antiviral = inhibitors of human cytomegalovirus | activity change, negative = inhibition, % at 57.5 µM | hit rate 4.5% among 410,000 | HFF cells, HCMV-luciferase reporter, 72 h; stronger effect = lower value; in the data active = activity change below about -60%; inconclusive = no clear call, values can overlap the other calls; inactive = above about -39%
#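 Screen run at 2 compound doses on HFFs infected with reporter HCMV, MOI 1 PFU/cell. Luciferase activity from cell lysates at 72 h post infection gave inhibition relative to buffer-only and Salinomycin wells.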
# The depositor's hits bear a star; i = inactive; ? = inconclusive; nt = no result shown; [ ] = another dose, or the depositor's remark. In the library only some 13% were active in any assay of this set; here they are far more common. Unless noted, calls follow the shape of the dose curve; as a rule, active = well fitted inhibition curve with a large enough effect; inconclusive = small, poorly fitted or top-dose-only effect, or another doubt; inactive = no such curve, though single readings can be large or run the other way. % is scaled to controls: 0 for no effect and ±100 for the full control effect.
SMILES,HCV inh,Pf growth 96h,Pf growth 48h,HCMV antiviral
Cc1cc(C)cc(NC2=CC(c3cccc(F)c3)N(c3cc(C)cc(C)c3)C2=O)c1 (configuration not stated),nt,nt,nt,-7
CC(C)(C)OC(=O)NCCCCCNC(=O)c1nc[nH]c1C(=O)NCC(=O)OCc1ccccc1,?,nt,nt,-2
CCC(C)Nc1nc2c(c(=O)n(C)c(=O)n2C)n1Cc1ccc(Cl)cc1 (configuration not stated),-11%,6.6µM*,?,66
CCc1ccc(NC(=O)C(=O)NCC(c2cccnc2)N2CCOCC2)cc1 (configuration not stated),nt,nt,nt,-11
O=S(=O)(CS(=O)(=O)c1ccc(Br)cc1)c1ccc(Br)cc1,nt,nt,nt,-29
COc1cccc(NC(=O)CSc2nc3ccc(NC(=O)c4ccco4)cc3s2)c1,nt,nt,nt,-35
CC1(C)C(=O)C=C[C@]2(C)[C@H]3CC[C@@]4(C)[C@H](c5ccoc5)OC(=O)[C@H]5O[C@]54[C@]3(C)[C@H](O)C[C@@H]12,1%[8.37 µM],8.3µM*,12µM*,nt
CCOc1cccc(-c2cc(C(=O)Nc3ccon3)c3ccccc3n2)c1,?,-18%,2.1µM*,-22
Nc1ccc(Oc2ccccc2-c2ccccc2)cc1,-6%,nt,nt,-82*
N#Cc1ccccc1COc1ccc(/C=C/C(=O)O)cc1,13%,4%,-6%,-71*
COc1cc(NC(=O)c2cc(C3CC3)nc3c2c(C)nn3-c2ccc(C)cc2)cc(OC)c1,nt,nt,nt,58
Cc1ccc(S(=O)(=O)N(C)CCCC(=O)Nc2ccncc2)cc1,5.6µM*,?,nt,-32
CCc1ccc(-n2nc(CO)c(C(=O)NCCOC)n2)cc1,nt,nt,nt,59
COc1ccc(C(C(=O)NCC2CCCO2)N(C(=O)CNC(=O)c2cccs2)c2ccc(C(C)=O)cc2)cc1OC (configuration not stated),2%,?,12µM*,-31
Cc1sc2ccc3sccc3c2[n+]1C,-2%,15µM*,-4%,10
COc1ccc(NC(=O)CNc2ccc(OC)c(S(=O)(=O)N3CCOCC3)c2)cc1,nt,nt,nt,-14
N#C/C(=C\C1=C(N2CCOCC2)C(=C/c2cccc([N+](=O)[O-])c2)/CC1)C(=O)Nc1ccccc1F,-10%,9.3µM*,?,-9
CCOc1ccc(-n2c(SCC(=O)N3CCOCC3)nc3c([nH]c4ccccc43)c2=O)cc1,nt,nt,nt,24
COc1ccc(CCNC(=O)c2cc([C@@H](NC(=O)OC(C)(C)C)C(C)C)sc2N)cc1OC,nt,nt,nt,-14
Cc1[nH]c2ccccc2c1SCc1ccccc1,-1%,12%,6%,-18
CC(C)(C)OC(=O)N(Cc1ccccc1)Cc1cccc(OCc2cccc(NC(=O)c3ccccc3)c2)c1,7.9µM*,nt,nt,-28
COc1ccc(N2CC(C(=O)Nc3nnc(SCC(=O)N4CCOCC4)s3)CC2=O)cc1 (configuration not stated),-2%,6.6µM*,-20%,21
Cc1ccc(S(=O)(=O)N2CCCC2CNC(=O)c2ccc3c(c2)OCO3)cc1 (configuration not stated),?,15µM*,?,8
O=C(c1ccc(Cn2c(=S)[nH]c3ccc(N4CCOCC4)cc3c2=O)cc1)N1CCN(c2ccc(F)cc2)CC1,?,?,?,-13
Cc1cc(OCCCCCN2CCCC2)ccc1Cl,10µM*,-44%[5.75 µM],?,-15
SMILES,HCV inh,Pf growth 96h,Pf growth 48h,HCMV antiviral
CN[C@H]1CCc2cc(OC)c(OC)c(OC)c2-c2ccc(N(C)CC(OC)OC)c(=O)cc21,1%,?,nt,-74*
CCOC(=O)c1c(NC(=O)c2cc(=O)c3ccc(C)cc3o2)sc(C)c1C,nt,nt,nt,16
COc1ccccc1C(=O)O/N=C(\N)c1ccccn1,9%,i,-28%,19
Cc1cccc(NC(c2nnc(-c3ccccc3)o2)c2ccc(F)cc2Cl)c1C (configuration not stated),nt,nt,nt,5
Cc1nn(C)cc1C(C(=O)NC1CCCCC1)N(C(=O)c1cnccn1)c1ccc(Oc2ccccc2)cc1 (configuration not stated),-1%,-12%,5.9µM*,26
CC1(C(=O)Nc2cnc3ccccc3c2)CCN1C(=O)C/C=C/c1ccccc1 (configuration not stated),nt,nt,nt,15
